In PubChem BioAssay (NCI):
About 83,000 compounds went through this panel and 20% of them were active in at least one assay; those are over-represented in the sample as a whole.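 A percent growth of 40 corresponds to 60% growth inhibition; 0 means no net growth; -100 means all cells died. Active threshold: below 10.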 A number with no mark means an inactive call. The source made the active and inactive calls.

Tested on: NCI/ADR-RES ovarian
Assay: NCI-60 one-dose screen, 48 h (100 = growth as untreated, 0 = no growth, -100 = all killed)
Conditions: 10 µM unless noted

| Structure (SMILES) | growth |
| --- | --- |
| CC(=O)OC1/C=C\CC/C=C\C1 (centres undefined) | 122% |
| CCCCCCCCC1OC1CCCCCCCC(=O)O (centres undefined) | 104% |
| O=c1[nH]c(=S)[nH]c(O)c1/C=C1\C=Nc2ccccc21 | 87.9% |
| CCOC1=C(Cl)C(=O)C(OCC)=C(Cl)C1=O | 100% |
| Cc1ccc(C(=O)NN)cc1 | 103% |
| O=C1C(=O)c2ccccc2C(O)=C1CCCc1ccc(Oc2ccccc2)cc1 | 91.6% |
| CCN(CC)CCCC(C)Nc1c(C)cnc2cc(Cl)c(C)cc12 (centres undefined) | 93.2% |
| Oc1ccc([S+](c2ccc(O)cc2)c2ccc(O)cc2)cc1 | 112% |
| Cn1c2c(cc(S(=O)(=O)c3ccccc3)c1=O)CCc1c-2cnn1-c1ccc(Cl)cc1 | 39.3% |
| CCCCCN1CCN(C(CC(=O)c2ccccc2)C(=O)c2ccccc2)CC1 (centres undefined) | 99% |
| S=C(N/N=C/c1cc(Cl)cc(Cl)c1)NC12CC3CC(CC(C3)C1)C2 | 77% |
| CC(=O)c1ccc2c(c1)c1ccccc1n2C | 91.2% |
| CC1(C)NC(=S)NC1=O | 104% |
| O=C(NC1CCN(Cc2ccccc2)CC1)c1cc(-c2cccnc2)nc2ccc(Cl)cc12 | 67% |
| O=C(O)CS(=O)c1ccc(Cl)cc1 (centres undefined) | 109% |
| Cc1ccc(S(=O)(=O)NC(CCC(=O)Nc2ccccc2)C(=O)Nc2ccccc2)cc1 (centres undefined) | -24.7% (active) |
| COc1ccc(/C=C2\CCCC3=C2N=C2SC=NN2C3c2ccc(OC)c(OC)c2)cc1OC (centres undefined) | 21.4% |
| O=C1C(Br)=CC2C1C1C3CCC3C2(Br)C12OCCO2 (centres undefined) | 51.3% |
| Oc1ccc(Br)cc1/C=N/NC(=S)NC12CC3CC(CC(C3)C1)C2 | -3.63% (active) |
| Cc1ccc([C@@H]2C[C@H](O)Cc3ccccc3N2)s1 | 104% |

| Structure (SMILES) | growth |
| --- | --- |
| CCCCCCC(C)N(CC(C)(C)O)C(=O)c1ccc([N+](=O)[O-])cc1 (centres undefined) | 85.7% |
| CC[n+]1c(C)ccc2cc(C)ccc21 | 104% |
| CCN(CC)CCCNc1c2ccc(Cl)cc2nc2ccc(OC)cc12 | 0.48% (active) |
| O=C(NCCNCCO)c1cc([N+](=O)[O-])cc([N+](=O)[O-])c1O | 107% |
| COC1=C(OC)C(=O)c2ccccc2C1=O | 94.3% |
| O=C(/C=C\c1ccc(NCc2ccc(C(=O)O)cc2)cc1)CCl | 100% |
| O=C(/C(Br)=C/c1ccccc1)c1ccccc1 | -11% (active) |
| CC1Cc2cc(F)ccc2-n2cccc21 (centres undefined) | 107% |
| Oc1ccc(CN(Cc2ccc(C(F)(F)F)cc2)Cc2ccc(O)c3ncccc23)c2cccnc12 | 6.89% (active) |
| CNc1ccc(Nc2ccc(S(=O)(=O)O)cc2)c2c1C(=O)c1ccccc1C2=O | 108% |
| CC(=O)Nc1ccc(C(=O)/C=C/c2ccc(N(C)C)cc2)cc1 | 99.3% |
| Cc1sc(NC(=O)c2ccc(C(C)(C)C)cc2)c(C(=O)O)c1C | 58.9% |
| O=C(CBr)OCc1ccc([N+](=O)[O-])o1 | 101% |
| CCCCN(CCC)CCCCCCCCCCN1CCCc2ccccc21 | 90.1% |
| C=C(C)[C@@H]1CC[C@]2(COC(=O)c3ccccc3C(=O)O)CC[C@]3(C)[C@H](CC[C@@H]4[C@@]5(C)CCCNC(C)(C)[C@@H]5CC[C@]43C)[C@@H]12 | 89.7% |
| COc1ccc(/C=C/C(=O)/C=C/c2cc3ccccc3[nH]c2=O)cc1 | 92.5% |
| CCCCCC(=C/c1ccccc1)/C=N/N=C(N)N | 41.7% |
| CC([C@H]1CC=C2C3CCC4=C[C@@H](N(C)C)CC[C@]4(C)C3CC[C@@]21C)N(C)C (some centres undefined) | 68.8% |
| C=CN(C)S(C)(=O)=O | 20.1% |
